# Test results from the supplement of paper PMC8728848.
# The sample as a whole holds a higher share of the strongest signals than the screen did.
# Experiments:
# Assay in all cases: glycan array binding signal (z-score within array); higher = stronger binding
# Details in all cases: glycan notation: IUPAC condensed, linker removed
# [1] = target: Fuc(a1-2)Gal(b1-3)GalNAc(a1-3)[Fuc(a1-2)]Gal(b1-4)Glc
# Method in brief: (§1)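 The binding signal is a Z-score computed within each array and averaged over linkers. Arrays of the same protein sequence at different concentrations or buffers were also averaged together. Data originate from 3228 arrays in the Consortium for Functional Glycomics database, kept only where the protein sequence was available.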
# [2] = target: Fuc(a1-2)Gal(b1-3)GalNAc(b1-3)Gal
# Method in brief: as §1
# [3] = target: Fuc(a1-2)Gal(b1-4)[Fuc(a1-3)]GlcNAc(b1-3)GalNAc
# Method in brief: as §1
# [4] = target: Fuc(a1-2)[Gal(a1-3)]Gal(b1-3)GlcNAc
# Method in brief: as §1
# [5] = target: Fuc(a1-2)[Gal(a1-3)]Gal(b1-4)GlcNAc(b1-2)Man
# Method in brief: as §1
# [6] = target: Fuc(a1-2)[GalNAc(a1-3)]Gal(b1-3)GlcNAc(b1-6)GalNAc
# Method in brief: as §1
# [7] = target: Fuc(a1-3)[Gal(b1-4)]GlcNAc
# Method in brief: as §1
# [8] = target: Fuc(a1-3)[GalNAc(b1-4)]GlcNAc
# Method in brief: as §1
# [9] = target: Gal(b1-3)GlcNAc(b1-3)Gal(b1-4)GlcNAc(b1-2)Man(a1-3)[Gal(b1-3)GlcNAc(b1-3)Gal(b1-4)GlcNAc(b1-2)Man(a1-6)]Man(b1-4)GlcNAc(b1-4)GlcNAc
# Method in brief: as §1
# Gal(b1-4)GlcNAc = target: Gal(b1-4)GlcNAc
# Method in brief: as §1
# [10] = target: Gal(b1-4)GlcNAc(b1-2)Man(a1-3)[Gal(b1-4)GlcNAc(b1-2)Man(a1-6)]Man(b1-4)GlcNAc(b1-4)[Fuc(a1-6)]GlcNAc
# Method in brief: as §1
# [11] = target: Gal(b1-4)GlcNAc(b1-2)[Gal(b1-4)GlcNAc(b1-6)]Man(a1-6)[Gal(b1-4)GlcNAc(b1-2)Man(a1-3)]Man(b1-4)GlcNAc(b1-4)[Fuc(a1-6)]GlcNAc
# Method in brief: as §1
# [12] = target: Gal(b1-4)GlcNAc(b1-3)Gal(b1-4)GlcNAc(b1-2)[Gal(b1-4)GlcNAc(b1-3)Gal(b1-4)GlcNAc(b1-6)]Man(a1-6)[Gal(b1-4)GlcNAc(b1-3)Gal(b1-4)GlcNAc(b1-2)Man(a1-3)]Man(b1-4)GlcNAc(b1-4)GlcNAc
# Method in brief: as §1
# [13] = target: Gal(b1-4)GlcNAc(b1-3)Gal(b1-4)GlcNAc(b1-3)Gal(b1-4)GlcNAc(b1-3)Gal(b1-4)GlcNAc(b1-3)Gal(b1-4)GlcNAc(b1-2)Man(a1-3)[Gal(b1-4)GlcNAc(b1-3)Gal(b1-4)GlcNAc(b1-3)Gal(b1-4)GlcNAc(b1-3)Gal(b1-4)GlcNAc(b1-3)Gal(b1-4)GlcNAc(b1-2)Man(a1-6)]Man(b1-4)GlcNAc(b1-4)GlcNAc
# Method in brief: as §1
# [14] = target: Gal(b1-4)GlcNAc(b1-3)Gal(b1-4)GlcNAc(b1-3)Gal(b1-4)GlcNAc(b1-3)Gal(b1-4)GlcNAc(b1-3)Gal(b1-4)GlcNAc(b1-2)[Gal(b1-4)GlcNAc(b1-3)Gal(b1-4)GlcNAc(b1-3)Gal(b1-4)GlcNAc(b1-3)Gal(b1-4)GlcNAc(b1-3)Gal(b1-4)GlcNAc(b1-6)]Man(a1-6)[Gal(b1-4)GlcNAc(b1-3)Gal(b1-4)GlcNAc(b1-3)Gal(b1-4)GlcNAc(b1-3)Gal(b1-4)GlcNAc(b1-3)Gal(b1-4)GlcNAc(b1-2)Man(a1-3)]Man(b1-4)GlcNAc(b1-4)[Fuc(a1-6)]GlcNAc
# Method in brief: as §1
# [15] = target: Gal3S(b1-3)[Fuc(a1-4)]GlcNAc
# Method in brief: as §1
# Gal6S(b1-4)Glc6S = target: Gal6S(b1-4)Glc6S
# Method in brief: as §1
# [16] = target: GalNAc(b1-3)Gal(a1-4)Gal(b1-4)GlcNAc
# Method in brief: as §1
# [17] = target: Glc(a1-4)Glc(a1-4)Glc(a1-4)Glc
# Method in brief: as §1
# [18] = target: GlcNAc(a1-4)Gal(b1-4)GlcNAc
# Method in brief: as §1
# [19] = target: GlcNAc(b1-2)[GlcNAc(b1-6)]Man(a1-6)[GlcNAc(b1-2)Man(a1-3)]Man(b1-4)GlcNAc(b1-4)[Fuc(a1-6)]GlcNAc
# Method in brief: as §1
# [20] = target: GlcNAc(b1-3)Gal(b1-4)GlcNAc(b1-3)Gal(b1-4)GlcNAc(b1-2)Man(a1-3)[GlcNAc(b1-3)Gal(b1-4)GlcNAc(b1-3)Gal(b1-4)GlcNAc(b1-2)Man(a1-6)]Man(b1-4)GlcNAc(b1-4)GlcNAc
# Method in brief: as §1
# [21] = target: GlcNAc(b1-3)Gal(b1-4)GlcNAc(b1-3)Gal(b1-4)GlcNAc(b1-2)Man(a1-3)[GlcNAc(b1-3)Gal(b1-4)GlcNAc(b1-3)Gal(b1-4)GlcNAc(b1-2)Man(a1-6)]Man(b1-4)GlcNAc(b1-4)[Fuc(a1-6)]GlcNAc
# Method in brief: as §1
# [22] = target: GlcNAc(b1-3)Gal(b1-4)GlcNAc(b1-3)Gal(b1-4)GlcNAc(b1-3)Gal(b1-4)GlcNAc(b1-2)Man(a1-3)[GlcNAc(b1-3)Gal(b1-4)GlcNAc(b1-3)Gal(b1-4)GlcNAc(b1-3)Gal(b1-4)GlcNAc(b1-2)Man(a1-6)]Man(b1-4)GlcNAc(b1-4)[Fuc(a1-6)]GlcNAc
# Method in brief: as §1
# [23] = target: GlcNAc(b1-4)GlcNAc(b1-4)GlcNAc(b1-4)GlcNAc(b1-4)GlcNAc(b1-4)GlcNAc
# Method in brief: as §1
# GlcNAc(b1-6)GalNAc = target: GlcNAc(b1-6)GalNAc
# Method in brief: as §1
# [24] = target: Man(a1-2)Man(a1-6)[Man(a1-3)]Man(a1-6)[Man(a1-2)Man(a1-2)Man(a1-3)]Man(b1-4)GlcNAc(b1-4)GlcNAc
# Method in brief: as §1
# [25] = target: Neu5Ac(a2-3)Gal(b1-3)GalNAc(b1-4)[Neu5Ac(a2-8)Neu5Ac(a2-3)]Gal(b1-4)Glc
# Method in brief: as §1
# [26] = target: Neu5Ac(a2-3)Gal(b1-3)GlcNAc
# Method in brief: as §1
# [27] = target: Neu5Ac(a2-3)Gal(b1-3)[GlcNAc(b1-6)]GalNAc
# Method in brief: as §1
# [28] = target: Neu5Ac(a2-3)Gal(b1-3)[Neu5Ac(a2-6)]GlcNAc(b1-3)[Fuc(a1-3)[Gal(b1-4)]GlcNAc(b1-6)]Gal(b1-4)Glc
# Method in brief: as §1
# [29] = target: Neu5Ac(a2-3)Gal(b1-3)]Neu5Ac(a2-3)Gal(b1-4)]GlcNAc
# Method in brief: as §1
# [30] = target: Neu5Ac(a2-3)Gal(b1-4)GlcNAc(b1-3)Gal(b1-4)GlcNAc(b1-3)Gal(b1-4)GlcNAc
# Method in brief: as §1
# [31] = target: Neu5Ac(a2-3)Gal(b1-4)[Fuc(a1-3)]GlcNAc(b1-3)GalNAc
# Method in brief: as §1
# [32] = target: Neu5Ac(a2-3)[Neu5Ac(a2-6)]GalNAc
# Method in brief: as §1
# [33] = target: Neu5Ac(a2-6)Gal(b1-4)GlcNAc(b1-2)[Neu5Ac(a2-6)Gal(b1-4)GlcNAc(b1-4)]Man(a1-3)[GlcNAc(b1-4)][Neu5Ac(a2-6)Gal(b1-4)GlcNAc(b1-2)[Neu5Ac(a2-6)Gal(b1-4)GlcNAc(b1-6)]Man(a1-6)]Man(b1-4)GlcNAc(b1-4)GlcNAc
# Method in brief: as §1
# [34] = target: Neu5Ac(a2-6)Gal(b1-4)GlcNAc(b1-2)[Neu5Ac(a2-6)Gal(b1-4)GlcNAc(b1-4)]Man(a1-3)[GlcNAc(b1-4)][Neu5Ac(a2-6)Gal(b1-4)GlcNAc(b1-4)Man(a1-6)]Man(b1-4)GlcNAc(b1-4)GlcNAc
# Method in brief: as §1
# [35] = target: Neu5Ac(a2-6)Gal(b1-4)GlcNAc(b1-3)Gal(b1-4)GlcNAc(b1-3)GalNAc
# Method in brief: as §1
# [36] = target: Neu5Ac(a2-6)Gal(b1-4)GlcNAc(b1-3)Gal(b1-4)[Fuc(a1-3)]GlcNAc(b1-3)Gal(b1-4)[Fuc(a1-3)]GlcNAc
# Method in brief: as §1
# [37] = target: Neu5Ac(a2-6)GalNAc(b1-4)GlcNAc6S
# Method in brief: as §1
# [38] = target: Neu5Ac(a2-8)Neu5Ac(a2-3)[Gal(b1-3)GalNAc(b1-4)]Gal(b1-4)Glc
# Method in brief: as §1
# [39] = target: Neu5Gc(a2-3)Gal(b1-4)GlcNAc
# Method in brief: as §1
# [40] = target: Neu5Gc(a2-3)Gal(b1-4)GlcNAc(b1-3)Gal(b1-4)GlcNAc(b1-2)Man(a1-3)[Neu5Gc(a2-3)Gal(b1-4)GlcNAc(b1-3)Gal(b1-4)GlcNAc(b1-2)Man(a1-6)]Man(b1-4)GlcNAc(b1-4)GlcNAc
# Method in brief: as §1
# Neu5Gc(a2-6)GalNAc = target: Neu5Gc(a2-6)GalNAc
# Method in brief: as §1
# [41] = target: Neu5Gc(a2-8)Neu5Gc(a2-3)Gal(b1-4)GlcNAc(b1-3)Gal(b1-4)GlcNAc
# Method in brief: as §1
binder,measurement,setting,value
CTAEGIKKFEGDGYELFKDNFPAGEKFDNDDTNDQFYTVIF [MUB40 (Lactobacillus reuteri)],glycan array binding signal (z-score),[1],-0.41
same,glycan array binding signal (z-score),[2],-0.251
same,glycan array binding signal (z-score),[3],3.56
same,glycan array binding signal (z-score),[4],-0.002
same,glycan array binding signal (z-score),[5],2.44
same,glycan array binding signal (z-score),[6],-0.425
same,glycan array binding signal (z-score),[7],0.464
same,glycan array binding signal (z-score),[8],-0.365
same,glycan array binding signal (z-score),[9],4.29
same,glycan array binding signal (z-score),Gal(b1-4)GlcNAc,-0.134
same,glycan array binding signal (z-score),[10],-0.425
same,glycan array binding signal (z-score),[11],0.328
same,glycan array binding signal (z-score),[12],-0.339
same,glycan array binding signal (z-score),[13],3.44
same,glycan array binding signal (z-score),[14],2.67
same,glycan array binding signal (z-score),[15],0.295
same,glycan array binding signal (z-score),Gal6S(b1-4)Glc6S,-0.817
same,glycan array binding signal (z-score),[16],-0.189
same,glycan array binding signal (z-score),[17],-0.331
same,glycan array binding signal (z-score),[18],-0.247
same,glycan array binding signal (z-score),[19],0.341
same,glycan array binding signal (z-score),[20],1.03
same,glycan array binding signal (z-score),[21],2.39
same,glycan array binding signal (z-score),[22],4.26
same,glycan array binding signal (z-score),[23],-0.138
same,glycan array binding signal (z-score),GlcNAc(b1-6)GalNAc,-0.355
same,glycan array binding signal (z-score),[24],-0.33
same,glycan array binding signal (z-score),[25],1.18
same,glycan array binding signal (z-score),[26],-0.358
same,glycan array binding signal (z-score),[27],1.11
same,glycan array binding signal (z-score),[28],-0.114
same,glycan array binding signal (z-score),[29],-0.307
same,glycan array binding signal (z-score),[30],1.72
same,glycan array binding signal (z-score),[31],0.351
same,glycan array binding signal (z-score),[32],1.33
same,glycan array binding signal (z-score),[33],0.5
same,glycan array binding signal (z-score),[34],-0.219
same,glycan array binding signal (z-score),[35],3.03
same,glycan array binding signal (z-score),[36],1.24
same,glycan array binding signal (z-score),[37],2.71
same,glycan array binding signal (z-score),[38],-0.27
same,glycan array binding signal (z-score),[39],2.42
same,glycan array binding signal (z-score),[40],2.75
same,glycan array binding signal (z-score),Neu5Gc(a2-6)GalNAc,0.011
same,glycan array binding signal (z-score),[41],2.42
